{
  "source": "PubChem BioAssay (NCATS)",
  "key": {"[1]": {"experiment": "Viability qHTS for spleen associated tyrosine kinase inhibitor (SYKi) naive MV4-11 cells (AID 1963823); also: nearly all actives have a fitted effect of over 40% in size; also: potency is read from the fitted curve at half-maximal effect", "how_it_was_run": "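Compounds were dispensed acoustically onto plates, MV4-11 cells (SYKi-naive) added at 500 per well, and plates incubated 72 hr at 37 C. CellTiter-Glo was added and luminescence measured after 10 min.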"}, "[2]": {"experiment": "Viability qHTS for spleen associated tyrosine kinase inhibitor (SYKi) drug resistant MV4-11 cells (AID 1963824); also: nearly all actives have a fitted effect of over 35% in size; also: potency is read from the fitted curve at half-maximal effect", "how_it_was_run": "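CellTiter-Glo luminescence, read 10 min after reagent addition, reports viability after a 72 hr compound exposure. Cells are an MV4-11 line made resistant to SYK inhibition, seeded at 500 per well onto compound-containing plates.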"}, "[3]": {"experiment": "Quantitative highthroughput screen to assess conditional lethalithy of NOMO1 cells grown in RPMI1640 with untreated serum (RPMI+s) (AID 1963876); also: nearly all actives have a fitted effect of over 35% in size; also: potency is read from the fitted curve at half-maximal effect;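 as to Viability: 100% = DMSO wells and 0% = empty wells without cells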", "how_it_was_run": "(§1)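 Each medium arm—HPLM with 10% dialyzed FBS, or RPMI1640 with 5 mM glucose and 10% untreated or dialyzed FBS—was screened against an 11-point, 3-fold compound titration for 48 h at 37 °C, with CellTiter-Glo luminescence as endpoint.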"}, "[4]": {"experiment": "Quantitative highthroughput screen to assess conditional lethalithy of NOMO1 cells grown in RPMI1640 with dialyzed fetal bovine serum (RPMI+ds) (AID 1963877)", "how_it_was_run": "as §1"}, "[5]": {"experiment": "Quantitative highthroughput screen to assess conditional lethalithy of NOMO1 cells grown in Human Plasma-Like Medium with dialyzed fetal bovine serum (HPLM+ds) (AID 1963878)", "how_it_was_run": "as §1"}, "[6]": {"experiment": "Quantitative highthroughput screen to assess conditional lethalithy of P12 Ichikawa cells grown in Human Plasma-Like Medium with dialyzed fetal bovine serum (HPLM+ds) (AID 1963879)", "settings": "Potency: viability", "how_it_was_run": "as §1"}, "[7]": {"experiment": "Cellular viability qHTS for adrenocortical cancer (ACC) cell line SW-13 (AID 1963989)", "settings": "SW-13 ACC cells viability, CellTiter-Glo, 48 h; activity (max response): hits give low values", "how_it_was_run": "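Compound titrations (up to 46 uM final, in DMSO) were applied to SW-13 cells for 48 h at 37C/5% CO2. Reading used CellTiter-Glo after 20 min at room temperature; fitted curves yielded IC50 and efficacy.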"}, "[8]": {"experiment": "Quantitative highthroughput screen to assess conditional lethalithy of P12 Ichikawa cells grown in RPMI1640 with dialyzed fetal bovine serum (RPMI+ds) (AID 1963880)", "settings": "Potency: P12-Ichikawa viability", "how_it_was_run": "as §1"}, "[9]": {"experiment": "Quantitative highthroughput screen to assess conditional lethalithy of P12 Ichikawa cells grown in RPMI1640 with untreated serum (RPMI+s) (AID 1963881)", "settings": "Potency: viability", "how_it_was_run": "as §1"}, "[10]": {"experiment": "Quantitative highthroughput screen to assess conditional lethalithy of SEM cells grown in Human Plasma-Like Medium with dialyzed fetal bovine serum (HPLM+ds) (AID 1963882)", "how_it_was_run": "as §1"}, "[11]": {"experiment": "Quantitative highthroughput screen to assess conditional lethalithy of SEM cells grown in RPMI1640 with unreated serum (RPMI+s) (AID 1963883)", "how_it_was_run": "as §1"}, "[12]": {"experiment": "Quantitative highthroughput screen to assess conditional lethalithy of SEM cells grown in RPMI1640 with dialyzed fetal bovine serum (RPMI+ds) (AID 1963884)", "how_it_was_run": "as §1"}, "[13]": {"experiment": "Cellular viability qHTS for adrenocortical cancer (ACC) cell line NCI-H295R (AID 1963990)", "how_it_was_run": "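Readout: CellTiter-Glo luminescence, 20 min RT. Exposure: 48 h, 37C/5% CO2. Cells: NCI-H295R, ITS-DMEM serum-free. Range: up to 46 uM. Analysis: 4PL fit, IC50 plus efficacy.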"}},
  "note": "Where “and” joins values, the source holds several entries; their conditions need not be identical. Equal entries are not always repeated. Records with an inconclusive call do not appear. Calls of active or inactive are those of the source. Calls follow the shape of the dose curve; as a rule, active = well fitted curve in the direction sought with a large enough effect; inconclusive = small, poorly fitted or top-dose-only effect, or another doubt; inactive = no such curve, though single readings can be large; an effect the other way counts as inactive or inconclusive. For activity (max response) in this document: % is scaled to controls: 0 for no effect and ±100 for the full control effect. For activity (max response) in this document: nearly all actives have a fitted effect of over 65% in size.",
  "data": [
    {"smiles": "OCc1ccc(-c2nn(Cc3ccccc3)c3ccccc23)o1", "values": [
      {"measurement": "Potency", "setting": "[1]", "value": "5250 nM (active)"},
      {"measurement": "Potency", "setting": "[2]", "value": "4.68 µM (active)"},
      {"measurement": "Potency", "setting": "[3]", "value": "13200 nM (active)"},
      {"measurement": "Potency", "setting": "[4]", "value": "16600 nM (active)"},
      {"measurement": "Potency", "setting": "[5]", "value": "16600 nM (active)"},
      {"measurement": "Potency", "setting": "[6]", "value": "inactive"},
      {"measurement": "activity (max response)", "setting": "[7]", "value": "-19% (inactive)"}
    ]},
    {"smiles": "Cc1nc(Nc2n[nH]c3c2CN(C(=O)N[C@H](CN(C)C)c2ccccc2)C3(C)C)c2sccc2n1", "values": [
      {"measurement": "Potency", "setting": "[1]", "value": "13.2 nM (active)"},
      {"measurement": "Potency", "setting": "[2]", "value": "0.0118 µM (active)"},
      {"measurement": "Potency", "setting": "[3]", "value": "1320 nM (active)"},
      {"measurement": "Potency", "setting": "[4]", "value": "3720 nM (active)"},
      {"measurement": "Potency", "setting": "[5]", "value": "1480 nM (active)"},
      {"measurement": "Potency", "setting": "[8]", "value": "1480 nM (active)"},
      {"measurement": "Potency", "setting": "[9]", "value": "1660 nM (active)"},
      {"measurement": "Potency", "setting": "[10]", "value": "743 nM (active)"},
      {"measurement": "Potency", "setting": "[11]", "value": "332 nM (active)"},
      {"measurement": "Potency", "setting": "[12]", "value": "1180 nM (active)"},
      {"measurement": "Potency", "setting": "[7]", "value": "3160 nM (active)"},
      {"measurement": "Potency", "setting": "[13]", "value": "28200 nM (active)"}
    ]},
    {"smiles": "CC(C)c1cc(-c2n[nH]c(=O)n2-c2ccc3c(ccn3C)c2)c(O)cc1O", "values": [
      {"measurement": "Potency", "setting": "[1]", "value": "9.2 nM (active) and 9.3 nM (active)"},
      {"measurement": "Potency", "setting": "[2]", "value": "11.6 nM (active) and 16.6 nM (active)"},
      {"measurement": "Potency", "setting": "[3]", "value": "118 nM (active)"},
      {"measurement": "Potency", "setting": "[4]", "value": "93.5 nM (active)"},
      {"measurement": "Potency", "setting": "[5]", "value": "105 nM (active)"},
      {"measurement": "Potency", "setting": "[10]", "value": "74.3 nM (active)"},
      {"measurement": "Potency", "setting": "[7]", "value": "282 nM (active)"}
    ]},
    {"smiles": "CN1C2CCC1CC(OC(=O)C(CO)c1ccccc1)C2", "note": "(stereo unspecified)", "values": [
      {"measurement": "Potency", "setting": "[1]", "value": "inactive"},
      {"measurement": "Potency", "setting": "[2]", "value": "inactive"},
      {"measurement": "Potency", "setting": "[3]", "value": "inactive"},
      {"measurement": "Potency", "setting": "[4]", "value": "inactive"},
      {"measurement": "Potency", "setting": "[5]", "value": "inactive"},
      {"measurement": "Potency", "setting": "[10]", "value": "inactive"},
      {"measurement": "Potency", "setting": "[11]", "value": "inactive"},
      {"measurement": "Potency", "setting": "[12]", "value": "inactive"},
      {"measurement": "activity (max response)", "setting": "[7]", "value": "-20.1% (inactive)"},
      {"measurement": "Potency", "setting": "[13]", "value": "inactive"}
    ]},
    {"smiles": "COc1ccc(-c2ccc3ncc4c(c3c2)n(-c2ccc(N3CCNCC3)c(C(F)(F)F)c2)c(=O)n4C)cn1", "values": [
      {"measurement": "Potency", "setting": "[1]", "value": "26.3 nM (active)"},
      {"measurement": "Potency", "setting": "[2]", "value": "13 nM (active) and 16.4 nM (active) and 29.5 nM (active)"},
      {"measurement": "Potency", "setting": "[3]", "value": "526 nM (active)"},
      {"measurement": "Potency", "setting": "[4]", "value": "469 nM (active)"},
      {"measurement": "Potency", "setting": "[5]", "value": "148 nM (active)"},
      {"measurement": "Potency", "setting": "[8]", "value": "187 nM (active)"},
      {"measurement": "Potency", "setting": "[10]", "value": "74.3 nM (active)"},
      {"measurement": "Potency", "setting": "[11]", "value": "20.9 nM (active)"},
      {"measurement": "Potency", "setting": "[7]", "value": "316 nM (active)"},
      {"measurement": "Potency", "setting": "[13]", "value": "126 nM (active)"}
    ]}
  ]
}
